High-throughput results (PubChem)
Rows were chosen to be rich in hits. Some 2.7% of all compounds tested hit in one or more screens of this group.
MPTP block = mitochondrial permeability transition pore inhibitors, primary screen, biochemical, isolated mouse mitochondria, absorbance | Ca2+ swelling absorbance, 30 min | inhibition, % at 10 µM | 1.4% of 360,000 active;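 active = inhibition of 50% or more, scaled per plate between neutral and stimulator controls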;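 note: 0% = DMSO wells given calcium and 100% = 1 mM EGTA wells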
NadD block = inhibitors of S. aureus NadD, primary screen, biochemical, colorimetric, uHTS; AID 602399, 2012; Nicotinate-nucleotide adenylyltransferase NadD (Staphylococcus aureus N315); inhibition, % at 20 µM; 0.78% of 360,000 active; purified NadD enzyme, colorimetric absorbance read-out; in the data active = inhibition above about 26%
H9c2 TAG inh = inhibitors of triacylglycerol accumulation, primary screen, cell-based, uHTS, fluorescence, H9c2. 0.66% of 230,000 active. inhibition, % at 12.5 µM. H9c2 cells, Nile Red lipid (TAG) fluorescence; cells loaded with 200 µM oleic acid;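 active = pattern-corrected inhibition of lipid staining of at least 50% with the nuclear-stain viability signal not falling by more than 50%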;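 note: 0% = DMSO wells and 100% = triacsin C control wells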
aDG glyco act = activators of alpha-DG glycosylation, primary screen, uHTS, Pro5-aDG cells, AlphaScreen | alpha-DG glycosylation AlphaScreen (IIH6); 0% Pro5, 100% B10-LARGE cell signal | activation, % at 10 µM | 0.22% of 360,000 active | AID 624168, 2012;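 active = activation of at least 8% versus controls, or a plate z-score of at least 8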;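 note: Pro5 are CHO cells carrying HIG-tagged alpha-DG that lacks glycosylation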
Rh123 counter = fluorescence retest of MPTP screen hits in isolated mitochondria, single concentration; membrane potential, Rhodamine 123 fluorescence; shares compounds with MPTP block; 78% of 5,000 active; inhibition, % at 10 µM; in the data active = inhibition above about 22%;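 note: 0% = DMSO vehicle and 100% = positive control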
MPTP abs DR = mitochondrial permeability transition pore inhibitors, dose response, biochemical, absorbance, uHTS hits; shares compounds with MPTP block; isolated mitochondria swelling; IC50, µM; 58% of 780 active; in the data active = IC50 below about 20 µM
MPTP cs DR = fluorescent counter-screen in isolated mitochondria, dose response, counter-screen for MPTP inhibitor project, biochemical, fluorescence, uHTS hits | isolated mitochondria counterscreen, fluorescence read-out | AID 651564, 2012 | shares compounds with MPTP block | IC50, µM | 49% of 780 active; in the data active = IC50 below about 80 µM
Numbers without * were called inactive; i = inactive; x = not tested or not shown.

SMILES | MPTP block | NadD block | H9c2 TAG inh | aDG glyco act | Rh123 counter | others
Clc1ncnc2c1oc1ccccc12 | -2.6 | -1.5 | 19.2 | 0.5 | x
O=c1[nH]c(CN2CCN(Cc3ccccc3)CC2)nc2scc(-c3ccccc3)c12 | 0.4 | 4.0 | 11.6 | 0.1 | x
Cc1ccccc1C(=O)NNC(=S)Nc1cccc(C(F)(F)F)c1 | 23.5 | 2.2 | x | -0.2 | x
COc1cc(CNCCN2CCOCC2)ccc1OCc1ccc(Cl)cc1 | 4.1 | -6.0 | 9.1 | 2.8 | x
CCNC(=O)C1(C)CCCN(C(=O)c2cc(C)n(C(C)(C)C)n2)C1 (configuration not stated) | 0.8 | 2.6 | 7.0 | -0.2 | x
Cc1ccc(Cn2c(=N)n(CC(O)c3ccco3)c3ccccc32)cc1 (configuration not stated) | 70.3* | -8.3 | x | 0.5 | 43.2*
C#CCOCCOCCOCCNc1nc(N2CCN(C(=O)CCCCCCCCCCNC(=O)[C@H]([C@@H](C)CC)n3cc(CCCCCN)nn3)CC2)nc(N2CCN(C(=O)CCCCCCCCCCNC(=O)[C@H](CO)n3cc(CCCCCN)nn3)CC2)n1 | -4.2 | 21.3 | 18.1 | 0.0 | x
COc1ccc(OC)c(/C=C2\N=C(c3ccccc3)OC2=O)c1 | -0.4 | 7.1 | x | -0.2 | x
COc1ccccc1-n1c(SCC(=O)NC2CCS(=O)(=O)C2)nc2cc([N+](=O)[O-])ccc21 (configuration not stated) | 0.8 | 2.7 | x | 0.1 | x
O=C(NCc1cccc(F)c1)c1cccc2c1C(=O)c1ccc(N3CCC(Cc4ccccc4)CC3)cc1S2(=O)=O | 0.7 | 20.9 | -29.8 | 0.5 | x
CSC(=NS(=O)(=O)c1ccccc1)NNC(=O)c1c(-c2c(Cl)cccc2Cl)noc1C | -1.0 | 1.2 | x | -0.1 | x
CCCCCCc1cc2cc(-c3nnc(-c4ccccc4OC)o3)c(=O)oc2cc1O | 83.9* | 10.3 | x | 0.6 | 5.2
COc1ccc(NC2=Nc3ccccc3N3C2=Nc2c(c(C)nn2-c2ccc(C)cc2)C3c2cccnc2)cc1 (configuration not stated) | 3.3 | 17.1 | x | 0.0 | x
CCC1(CC)SC(N)=NC1=O | -0.4 | 1.3 | 12.5 | 0.0 | x
O=C(Nc1nc(-c2cc(Cl)sc2Cl)cs1)c1ccc(Br)s1 | 103.7* | 4.7 | 44.2 | -0.1 | 5.0
CC(C)(C)c1ccc(OCCCC(=O)NNC(=O)c2ccccc2O)cc1 | 69.4* | -2.5 | 1.2 | 0.5 | 81.9*
COC(=O)N=Nc1c(O)[nH]c2ccc(Br)cc12 | 2.7 | -9.0 | 4.2 | -0.3 | x
Cc1sc2ncnc(NCCc3ccc(S(N)(=O)=O)cc3)c2c1C | 86.2* | -2.8 | x | 0.7 | 105.8*
Cc1onc(-c2c(F)cccc2Cl)c1C(=O)OCc1cnc(Cl)s1 | 52.2* | -3.0 | -6.1 | -0.3 | 5.5 | MPTP abs DR=i;MPTP cs DR=65.7*
CNS(=O)(=O)c1ccc(CNC[C@H]2O[C@@H](n3ccc(N)nc3=O)[C@H](O)[C@@H]2O)cc1 | -1.4 | -4.6 | 15.5 | -0.1 | x
Cc1onc(-c2c(Cl)cccc2Cl)c1C(=O)NCc1ccco1 | 71.9* | 1.7 | -18.7 | 0.2 | 3.5 | MPTP abs DR=i;MPTP cs DR=>80
Cc1cc(Cl)ccc1NC(=O)NC1CCN(S(=O)(=O)c2ccc(F)cc2)CC1 | 59.4* | -9.6 | -11.2 | 0.5 | 75.6*
CN(C)CCNC(=S)NC1CCCCC1 | 0.6 | -5.2 | 6.6 | -0.1 | x
Cc1cc(NC(=O)c2cc(-c3ccccc3C)nc3ccccc23)no1 | 1.3 | 4.2 | x | 0.0 | x
CCOC(=O)/C(=N\Nc1ccc(C(C)=O)cc1)c1csc(Nc2ccccc2)n1 | 64.4* | 9.8 | 15.3 | -0.2 | -8.9 | MPTP abs DR=i;MPTP cs DR=12.4*
SMILES | MPTP block | NadD block | H9c2 TAG inh | aDG glyco act | Rh123 counter | others
CCCCCc1c2c(cc(O)c1C(=O)O)OC(=O)c1c(cc(OC)cc1C(=O)CCCC)O2 | 90.0* | 1.3 | x | 0.0 | 28.0*
Cn1c(=O)c2cc(NC(=O)NCc3ccccc3)ccc2n1C/C=C/c1ccccc1 | 0.4 | 0.5 | -25.5 | -0.2 | x
Cc1ccc(S(=O)(=O)NNC(=O)C2CC=CCC2C(=O)O)cc1 (configuration not stated) | 55.4* | 4.1 | 5.0 | -0.2 | 1.8 | MPTP abs DR=>100;MPTP cs DR=>80
COC(=O)c1sc2nc(-c3ccccc3)nc(N3CCN(C)CC3)c2c1C | 75.8* | 4.4 | 33.9 | 0.2 | -10.2 | MPTP abs DR=9.8*;MPTP cs DR=>80
Cc1ccc(S(=O)(=O)c2c(N)n(CCCN(C)C)c3nc4ccccc4nc23)cc1 | -3.2 | -7.9 | 4.8 | 0.0 | x
CCCCn1c(N)c(N(CCOC)C(=O)CC2CCCCC2)c(=O)[nH]c1=O | 2.4 | -0.6 | -2.2 | -0.1 | x
C#CCOCCOCCOCCNc1nc(N2CCOCC2)nc(N2CCN(C(=O)CCCCCCCCCCNC(=O)[C@@H]([C@H](C)CC)n3cc(CCCCCN)nn3)CC2)n1 | -2.5 | 2.9 | 1.6 | -0.2 | x
Cc1nc2ccccc2n1C1CC(=O)N(Cc2ccccc2)C1=O (configuration not stated) | 64.8* | -0.4 | x | -0.1 | 57.7*
CCN(C(=O)[C@@H]1CCCN1C(=O)c1cccs1)c1nc2cc(Cl)ccc2s1 | 0.3 | 2.0 | x | -0.2 | x
O=S1(=O)CC(N2CC=CC2)CN1Cc1cn(Cc2ccccc2)nn1 (configuration not stated) | 5.7 | 1.2 | x | 0.3 | x
CCCCCCNCC(=O)N1CCC(Cc2ccccc2)CC1 | 85.7* | 0.1 | x | 0.6 | -3.5 | MPTP abs DR=11.3*;MPTP cs DR=44.5*
S=C(Nc1cccc(Br)c1)c1ccccc1 | 53.1* | -6.5 | 1.5 | -0.4 | 71.4*
Cc1c(Cl)cccc1NC(=O)COC(=O)Cn1cnc2c1c(=O)n(C)c(=O)n2C | -1.3 | -1.7 | 8.0 | -0.1 | x
Cc1cccc(S(=O)(=O)NC(=O)C2(C)CCN2C(=O)C2(c3ccc(Cl)cc3)CCC2)c1 (configuration not stated) | -0.1 | -1.3 | 8.4 | -0.1 | x
CC(=O)N[C@@H](C)c1nc2ccccc2n1CCCN1CCN(c2nc(-c3ccc(C)cc3)cs2)CC1 | -1.4 | -9.7 | 6.5 | 1.0 | x
CCC(=O)N1CCc2cc(S(=O)(=O)NCCC(=O)N3CCc4ccccc4C3)ccc21 | 76.4* | 8.7 | -35.3 | 2.0 | 61.1*
COc1ccc(-c2nc(-c3cccc(C)c3)nc(N3CCN(C)CC3)c2C#N)cc1 | 91.0* | -11.0 | x | 1.2 | 1.3 | MPTP abs DR=i;MPTP cs DR=>80
C1=C(CCNc2ncnc3c2[nH]c2ccccc23)CCCC1 | 103.6* | 0.3 | x | 3.9 | 82.9*
COc1ccc(N/C(N)=N/c2nc(C)cc(C)n2)cc1 | -0.6 | -4.1 | -6.6 | 0.5 | x
CCC1CCc2sc(C(=O)NC3CCN(Cc4ccccc4)CC3)cc2C1 (configuration not stated) | 76.5* | 3.7 | -11.2 | 1.7 | -5.0 | MPTP abs DR=11.1*;MPTP cs DR=26.8*
CCN(CC)c1ccc(CNc2nc3ccccc3n2CCN2CCCCC2)cc1 | 64.1* | 3.9 | -16.3 | -0.3 | 95.9*
